# A number with no mark means an inactive call. How the calls were made is not given here.
# Target: Pantothenate synthetase (Mycobacterium tuberculosis (strain ATCC 25618 / H37Rv)) (UniProt P9WIL5)
# Test: Coupled enzyme confirmation of inhibitors against recombinant Mtb PanC (AID 375);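 further: 0% = full reaction with vehicle and 100% = no enzyme background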
# Settings: coupled enzyme assay; at 10 µM, active compounds read high
# Sequence of Pantothenate synthetase (Mycobacterium tuberculosis (strain ATCC 25618 / H37Rv)) (P9WIL5 whole entry, looked up): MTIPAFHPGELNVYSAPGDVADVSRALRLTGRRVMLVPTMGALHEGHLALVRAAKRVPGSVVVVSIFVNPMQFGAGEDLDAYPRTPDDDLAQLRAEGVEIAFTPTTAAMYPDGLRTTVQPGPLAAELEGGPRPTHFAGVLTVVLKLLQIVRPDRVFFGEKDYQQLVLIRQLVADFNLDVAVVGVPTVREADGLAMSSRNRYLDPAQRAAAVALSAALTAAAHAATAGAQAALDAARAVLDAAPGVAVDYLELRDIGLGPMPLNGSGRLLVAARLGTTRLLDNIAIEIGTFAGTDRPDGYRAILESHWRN
row,Structure (SMILES),inhibition
1,O=C(Sc1nnnn1C1CCCCC1)c1cccs1,0%
2,COc1cccc(CN(C)CC(=O)NC(=O)NCc2ccco2)c1,0%
3,COc1ccc(N2CCN(C(=O)COc3ccc4ccccc4c3)CC2)cc1,2%
4,CCCCOCCCNC(=O)c1cccs1,0%
5,CCn1c(CSc2nc(C)cc(C)n2)nnc1SCC(=O)Nc1ccccc1,5%
6,CN1CCN(C(=O)C2CCN(S(=O)(=O)c3ccc4c(c3)oc(=O)n4C)CC2)CC1,0%
7,CCOC(=O)Cc1csc(NC(=O)CSc2nnc(C3CC3)n2C)n1,3%
8,O=C(Nc1c(C(=O)NCc2ccco2)cnn1-c1ccccc1)c1ccc(F)cc1,2%
9,Cc1[nH]c2ccccc2c(=O)c1CN(C)Cc1ccccc1,6%
10,COc1ccc(CCNC(=O)CCN2C(=O)C3CC=CCC3C2=O)cc1OC (stereo not given),0%
11,Cc1ccc2nc(NC(=O)Cn3cc4c(n3)CCCCC4)sc2c1,0%
12,COc1ccc(NC(=O)CN2CCN(S(=O)(=O)c3ccc(Cl)cc3)CC2)cc1,13%
13,CCOC(=O)c1c(NC(=O)c2cccs2)sc(C)c1C,0%
14,Cc1cc(C)n(CCc2nc(-c3cccs3)cs2)n1,2%
15,CC(=O)c1ccc(NC(=O)CSc2nnc(-c3ccoc3C)n2Cc2ccccc2)cc1,0%
16,CCN(CC(=O)Nc1ccc2c(c1)OCCO2)Cc1cc(=O)oc2cc(C)c(C)cc12,0%
17,O=C(OCC#CCSc1nnc(-c2ccccc2)o1)c1cccs1,0%
18,Cc1cc(C)c(S(=O)(=O)N(C)CC(N)=O)c(C)c1,0%
19,CCN1C(=O)N(CC)C2C1N(C(C)=O)C(=O)N2C(C)=O (stereo not given),0%
20,Cn1nnnc1SCC1=C(C(=O)O)N2C(=O)[C@@H](NC(=O)[C@H](O)c3ccccc3)[C@H]2SC1,0%

row,Structure (SMILES),inhibition
1,OCc1nc2ccccc2n1CCCOc1ccccc1,0%
2,Cc1cc(NCCCn2ccnc2)n2c(nc3ccccc32)c1C#N,0%
3,CC(C(=O)Oc1ccc2c(c1)OCO2)N1C(=O)c2ccccc2C1=O (stereo not given),5%
4,CN(Cc1cccs1)C(=O)CCc1ccc(S(=O)(=O)N2CCOCC2)cc1,1%
5,CCCN(CCC)C(=O)CSc1nc2ccccc2c(=O)n1C1CCCC1,7%
6,CCOc1nc(-c2ccccc2)ccc1-c1noc(-c2ccc(OC)c(OC)c2)n1,4%
7,CS(=O)(=O)N1CCCC(C(=O)NCc2ccccc2Cl)C1 (stereo not given),0%
8,O=C(CNC1CCCCCC1)Nc1ccc(S(=O)(=O)NC2CC2)cc1,2%
9,COc1ccc(N2CCN(C(=O)CSc3ncnc4c3cnn4-c3ccccc3C)CC2)cc1,0%
10,CN(C)S(=O)(=O)c1ccc(S(=O)(=O)Nc2ccc3c(c2)oc2ccccc23)cc1,0%
11,COc1cccc(N2CCN(c3c4c(nc5ncnn35)CCC4)CC2)c1,0%
12,COc1ccc(OC)c(C2C(C(=O)Nc3cccnc3)=C(C)NC3=C2C(=O)CCC3)c1 (stereo not given),0%
13,CN1CCCC(OC(=O)c2ccc3c(c2)OCCO3)C1 (stereo not given),0%
14,CCN(CC)CCCN(Cc1cc2cc(OC)ccc2[nH]c1=O)C(=O)Nc1ccccc1,9%
15,CCc1ccc(N2CC34C=CC(O3)C(C(=O)OC)C4C2=O)cc1 (stereo not given),0%
16,CCn1c(C(=O)N2CCCC(C(=O)NCCCc3ccccc3)C2)cc2sccc21 (stereo not given),0%
17,Cc1cc(NC(=O)COc2cccc3cccnc23)no1,6%
18,CCOC(=O)c1cc2cc(F)ccc2nc1C,1%
19,COC(=O)c1cc2ccsc2n1CC(=O)N(C)c1ccccc1,10%
20,Cc1ccc(S(=O)(=O)NCCOC(=O)Nc2sc(=S)n(C)c2C)cc1,0%
